From the supplement of paper PMC8728848
Many of the other results were omitted from the sample, so the strongest signals are more common in it than they were.

Tests used:
Test in all cases: glycan array binding signal (z-score within array); higher = stronger binding
Conditions in all cases: glycan notation: IUPAC condensed, linker removed; mutation: E227A
[1] = biological target: Fuc(a1-2)Gal(b1-3)GalNAc(a1-3)[Fuc(a1-2)]Gal(b1-4)Glc
Procedure, shortened: (§1)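 The Consortium for Functional Glycomics database supplied 3228 glycan arrays, of which those lacking an available protein sequence were dropped. The binding signal, a within-array Z-score, was averaged across arrays of the same protein sequence and across linkers. Negative scores can be read as non-binding.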

[2] = biological target: Fuc(a1-2)Gal(b1-3)GlcNAc(b1-3)[Gal(b1-4)GlcNAc(b1-6)]Gal(b1-4)Glc
Procedure, shortened: as §1

[3] = biological target: Fuc(a1-2)Gal(b1-3)[Fuc(a1-4)]GlcNAc(b1-2)Man(a1-3)[Fuc(a1-2)Gal(b1-3)[Fuc(a1-4)]GlcNAc(b1-2)Man(a1-3)]Man(b1-4)GlcNAc(b1-4)GlcNAc
Procedure, shortened: as §1

[4] = biological target: Fuc(a1-2)Gal(b1-4)Fuc(a1-3)]GlcNAc(b1-2)Man(a1-3)[Fuc(a1-2)Gal(b1-4)[Fuc(a1-3)]GlcNAc(b1-2)Man(a1-6)]Man(b1-4)GlcNAc(b1-4)GlcNAc
Procedure, shortened: as §1

[5] = biological target: Fuc(a1-2)[Gal(a1-3)]Gal(b1-3)GlcNAc(b1-3)GalNAc
Procedure, shortened: as §1

[6] = biological target: Fuc(a1-2)[Gal(a1-3)]Gal(b1-4)[Fuc(a1-3)]GlcNAc(b1-3)GalNAc
Procedure, shortened: as §1

[7] = biological target: Fuc(a1-2)[Gal(a1-4)]Gal(b1-4)GlcNAc
Procedure, shortened: as §1

[8] = biological target: Fuc(a1-2)[GalNAc(a1-3)]Gal(b1-3)GlcNAc(b1-3)GalNAc
Procedure, shortened: as §1

[9] = biological target: Fuc(a1-2)[GalNAc(a1-3)]Gal(b1-4)[Fuc(a1-3)]GlcNAc
Procedure, shortened: as §1

[10] = biological target: Fuc(a1-2)[GalNAc(b1-3)]Gal
Procedure, shortened: as §1

[11] = biological target: Fuc(a1-3)[Gal(b1-4)]GlcNAc6S
Procedure, shortened: as §1

[12] = biological target: Fuc(a1-3)[Gal3S(b1-4)]Glc
Procedure, shortened: as §1

[13] = biological target: Gal(b1-2)Gal
Procedure, shortened: as §1

[14] = biological target: Gal(b1-3)Gal(b1-4)GlcNAc
Procedure, shortened: as §1

[15] = biological target: Gal(b1-3)GalNAc
Procedure, shortened: as §1

[16] = biological target: Gal(b1-3)GalNAc(b1-4)Gal(b1-4)Glc
Procedure, shortened: as §1

[17] = biological target: Gal(b1-3)GlcNAc(a1-6)Gal(b1-4)GlcNAc
Procedure, shortened: as §1

[18] = biological target: Gal(b1-3)GlcNAc(b1-6)Gal(b1-4)GlcNAc
Procedure, shortened: as §1

[19] = biological target: Gal(b1-3)GlcNAc6S
Procedure, shortened: as §1

[20] = biological target: Gal(b1-4)Glc
Procedure, shortened: as §1

[21] = biological target: Gal(b1-4)GlcNAc(b1-3)Gal(b1-4)GlcNAc(b1-3)Gal(b1-4)GlcNAc(b1-2)Man(a1-3)[Gal(b1-4)GlcNAc(b1-3)Gal(b1-4)GlcNAc(b1-3)Gal(b1-4)GlcNAc(b1-2)Man(a1-6)]Man(b1-4)GlcNAc(b1-4)GlcNAc
Procedure, shortened: as §1

[22] = biological target: Gal(b1-4)GlcNAc(b1-3)Gal(b1-4)GlcNAc(b1-3)Gal(b1-4)GlcNAc(b1-2)[Gal(b1-4)GlcNAc(b1-3)Gal(b1-4)GlcNAc(b1-3)Gal(b1-4)GlcNAc(b1-6)]Man(a1-6)[Gal(b1-4)GlcNAc(b1-3)Gal(b1-4)GlcNAc(b1-3)Gal(b1-4)GlcNAc(b1-2)Man(a1-3)]Man(b1-4)GlcNAc(b1-4)[Fuc(a1-6)]GlcNAc
Procedure, shortened: as §1

[23] = biological target: Gal(b1-4)GlcNAc(b1-6)[Gal(b1-3)]GalNAc
Procedure, shortened: as §1

[24] = biological target: Gal3S(b1-4)Glc
Procedure, shortened: as §1

[25] = biological target: Gal6S(b1-3)GlcNAc6S
Procedure, shortened: as §1

[26] = biological target: Gal6S(b1-4)Glc
Procedure, shortened: as §1

B1: Epa1-NP-mutant-E227A (Candida glabrata), Q6VBJ0 (protein)
chain: MILNPALFLNKCVCIYTTLILLLLTNGGYATSSNDISLASKDPTTFPLGCSPDITTPKKGLSMELYSYDFRKKGSYPCWDAAYLDPNYPRTGYKSHRLLAKVDGVTGNINFYYHATKGCTPQLGHLPASYNYPKPLTMTNFTMLLYGYFRPKVTGFHTFTISADDLLFVNFGAGNAFDCCRRDSSADHFGNYQAYAIWGSKTAKDELTVHLDAGVYYPIRLFYNNRAYDGALSFTFKTESNENTVSDFSEYFFSLDDTEEGCPGLISYDSSCASVKTSKIIGIDYHTETPNENLVPITKTIYHLGIPCTGTTTTPLCGSGFYDPLANKCVTINTSSTSSVTKTTSHTTSKEVSFHSSISSQKTLIPKSIPSPYGPIKSQSIPTEMETSSEISSSEYAFSDVISTPSHSPYTKKHSSLNSSSYTSTVIHSLTSYSISQGIFSTSLSEQNITSKSSTDKFSTATSMSNNITQSSIIISQFSTNNENYTTTSMHTSSDKISTETLNNSISTTTSILFSNSSTILKNNTTIISSDKDTHYHPVNPTIVCSTNKTEIICASITQPSISNSNNHWSSSVLKFNSTTVRSTLPSSAGSNETSINVPFSSSTESNTSTSSTSTSNSKMVRSTLPSSAGSNETSISVPFSSSTESNTSTSSTSTSNSKMVRSTLPSSAGSNETSINVPFSSSTESNTSTSSTSTSNSKTVRSTPFSSAGIIMTSLSQRNNKSASSYASSNSKCYNTADSCRKVHSTPSYLLTSSYTSEGVDYDCSLVSTKLKINDTNCVNNKHTTKSCLKTSVTTTIPTLEIKTARKSSSNTIGLHSYPTSSPNKSISSAPIIGYISSFKTIKTASPSYQTSDLTTITTITSLNNPGSTAVENTHESNDKSRKTSSNDISSKHSVIKETKDAVESSNKSHQTNTLKCSSIIIASSSHNSYESLGGTTLTLTLSKVYSPQNNDTLPFLEISEVNPSRTVLPESSKMMQYLTSTEERNKTARNTIATNIVSISTFHFEGEGNAIRMGYTQLLLMLIGIIVMNIGT
glycan array binding signal (z-score) [1]: -0.214 | glycan array binding signal (z-score) [2]: -0.138 | glycan array binding signal (z-score) [3]: -0.162 | glycan array binding signal (z-score) [4]: -0.184 | glycan array binding signal (z-score) [5]: -0.204 | glycan array binding signal (z-score) [6]: -0.168 | glycan array binding signal (z-score) [7]: -0.221 | glycan array binding signal (z-score) [8]: -0.197 | glycan array binding signal (z-score) [9]: -0.13 | glycan array binding signal (z-score) [10]: -0.161 | glycan array binding signal (z-score) [11]: -0.143 | glycan array binding signal (z-score) [12]: -0.172 | glycan array binding signal (z-score) [13]: -0.041 | glycan array binding signal (z-score) [14]: 2.03 | glycan array binding signal (z-score) [15]: 1.28 | glycan array binding signal (z-score) [16]: 3.42 | glycan array binding signal (z-score) [17]: -0.057 | glycan array binding signal (z-score) [18]: 7.88 | glycan array binding signal (z-score) [19]: 1.37 | glycan array binding signal (z-score) [20]: -0.13 | glycan array binding signal (z-score) [21]: 0.626 | glycan array binding signal (z-score) [22]: 1.15 | glycan array binding signal (z-score) [23]: 1.27 | glycan array binding signal (z-score) [24]: -0.193 | glycan array binding signal (z-score) [25]: 1.88 | glycan array binding signal (z-score) [26]: 4.56
